Out of some 320,000 compounds screened, about 3,300 (1%) were called active.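 Rule for the calls: active = every valid replicate shows activation above 250% relative to neutral control wells; inactive = the rest, any valid replicate at or below 250%.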 The sample as a whole holds a higher share of actives than the screen did.

The nature of the experiment: yeast Mot1-301 growth rescue at high temperature, primary screen, SUMOylation pathway inhibitor project, S. cerevisiae, ATP luminescence, 38.5C (AID 2716).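 Note: OY570 slx delta 5 strain wells were the positive control but not used for scaling.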 The settings on record: S. cerevisiae Mot1-301 growth rescue, at 18.8 µM, hits give high values, percent above DMSO median, 100 means doubled.
With `CCN1CCCC1CNC(=O)Cn1cnc2ccc(S(=O)(=O)N3CCC(C)CC3)cc2c1=O` (stereo unspecified), the growth rescue is 572% (active).

Regarding `CCCCc1cc(=O)oc2cc(C)cc(OCc3nn[nH]n3)c12`, the growth rescue was 64.1% (inactive). Next, `Cc1ccc(S(=O)(=O)N(C)C)cc1NC(=O)COC(=O)/C=C/c1cccs1`: -3.27% (inactive).

Turning to `CCOc1c(OC)cccc1C(=O)NCC1(c2ccccc2)CCCC1`, the growth rescue was 1.09% (inactive).

Regarding `Cc1ccc2nc(NC(=O)CSc3nc(=O)n(CCCN(C)C)c4c3CCC4)sc2c1`, the growth rescue was -6.26% (inactive). To `COc1cccc(NC(=O)COc2cccnc2[N+](=O)[O-])c1` belongs 8.97% (inactive); to `O=C(c1cccnc1)N1CCN(S(=O)(=O)c2cccs2)CC1`, -2.05% (inactive); to `O=C(COc1ccccc1[N+](=O)[O-])N/N=C/c1ccc[nH]1`, -23.4% (inactive). Next, `COc1ccc(S(=O)(=O)N2CCOC2CNC(=O)C(=O)NCc2ccncc2)cc1OC` (stereo unspecified): -3.43% (inactive). For `COc1ccc(CCNC(=O)Cc2ccc(C)cc2)cc1OC`, the growth rescue is 102% (inactive). `COc1ccc(N2CCN(C(=O)COC(=O)c3cccc(S(=O)(=O)Nc4ccccc4OC)c3)CC2)cc1`: the growth rescue was -0.984% (inactive).

On to `CCC(C)NC(=O)c1cc(Cl)ccc1OC` (stereo unspecified), for which the growth rescue was 1740% (inactive). For the compound `CCc1ccc(C(=O)COC(=O)c2ccco2)cc1`, the growth rescue is 2.04% (inactive). To `CC12CN(NC(=O)c3ccc(Cl)cc3)C3(C#N)CC1CCC23C` (stereo unspecified) belongs 42.1% (inactive). On to `Cc1ccc2[nH]c(=O)c(CC(=O)O)c(-c3ccccc3)c2c1`, for which the growth rescue was -1.66% (inactive). To `CC(=O)c1cc(CN2CCC(n3nccc3NC(=O)c3ccccc3Cl)CC2)cs1` belongs 13.8% (inactive); to `NS(=O)(=O)c1cc2c(cc1Cl)NC(C(Cl)Cl)NS2(=O)=O` (stereo unspecified), -7.27% (inactive). With `Cc1ccccc1OCCC(=O)Nc1c(C)n(C)n(-c2ccccc2)c1=O`, the growth rescue is -23.7% (inactive). Next, `O=C(O)CCCC(=O)Nc1ccc(Oc2cccc(C(F)(F)F)c2)nc1`: -3.63% (inactive).

As to `CCNc1nc(N)nc(Oc2ccc(OCC)nn2)n1`, the growth rescue is 5.12% (inactive). As to `Cc1nc2sc(C(c3ccco3)N3CCOCC3)c(O)n2n1` (stereo unspecified), the growth rescue was 853% (active).

Take `CCCc1[nH]nc2c1C(C1CC=CCC1)C(C#N)=C(N)O2` (stereo unspecified): the growth rescue is 4.92% (inactive). Next, `Cc1cc(C)c(S(=O)(=O)NCC2CCC(C(=O)NCc3ccc4c(c3)OCO4)CC2)c(C)c1` (stereo unspecified): 33.6% (inactive); `Cc1cc(C)n2nc(SCC(=O)NC(=O)NCc3ccco3)nc2n1`: 6.86% (inactive). Next, `O=C(O)CCCCCCCCCC[n+]1ccccc1`: 17.1% (inactive); `Cc1cccc(C)c1NC(=O)CN(C)C(=O)CCC(=O)c1ccccc1`: -17.7% (inactive); `O=C(COC(=O)c1ccccc1C(=O)c1ccccc1)c1ccco1`: 524% (active). For `COc1ccc(/C=C(\C#N)C(=O)NCCCn2ccnc2)cc1`, the growth rescue is 429% (active). As to `CC(C)C[C@H](NC(=O)Nc1cccc(C(F)(F)F)c1)C(=O)O`, the growth rescue is -3.86% (inactive).

`N#Cc1ccc(S(=O)(=O)NCC(=O)OCC(=O)NCCc2ccccc2)cc1`: the growth rescue was 0.284% (inactive). Regarding `CC1CCCCN1C(=O)Cn1c(=O)oc2cc(S(=O)(=O)N3CCCCC3)ccc21` (stereo unspecified), the growth rescue is 12% (inactive).

Consider `Cc1cc(NC(=O)CSc2ncc(C(F)(F)F)cc2Cl)no1`, for which the growth rescue is 6.57% (inactive).

Turning to `CCCC[C@H]1COCCS(=O)(=O)N1Cc1cccc(Cl)c1`, the growth rescue is -7.4% (inactive).

In the case of `Cc1cc(Br)ccc1NC(=O)c1cnc(N2CCN(c3ccccn3)CC2)c2ccccc12`, the growth rescue was 1030% (active). Next, `CCOC(=O)C1CCc2nc3ccccc3c(=O)n21` (stereo unspecified): 141% (inactive); `CCOc1ccc2nc(N(CCCN(C)C)C(=O)c3ccc(C(=O)c4ccccc4)cc3)sc2c1`: 1.2% (inactive). Take `O=C(OCC(=O)N1CCOCC1)c1ccc(N2CCOCC2)c([N+](=O)[O-])c1`: the growth rescue is 15.5% (inactive). On to `COc1cc(Cl)c(C)cc1NC(=O)CSc1nnc(CN2CCCC2)o1`, for which the growth rescue was 50.1% (inactive). Next, `CCCC(=O)Nc1nc2ccc(NC(=O)c3c(F)c(F)c(OC)c(F)c3F)cc2s1`: -0.657% (inactive); `COc1cccc(-n2c(SCC(=O)NC3CCCCC3)nc3n[nH]c(C)c3c2=N)c1`: 1070% (active); `Cc1cccc(C)c1NC(=O)C(c1ccccc1)N1CC(=O)Nc2ccccc21` (stereo unspecified): 8.11% (inactive). To `CCOc1c(OC)cc(C2C(C#N)=C(N)Oc3n[nH]c(-c4ccncc4)c32)cc1OC` (stereo unspecified) belongs 365% (inactive); to `COCC(=O)Nc1cc(C(=O)OC)cc(C(=O)OC)c1`, 10% (inactive); to `CCCCn1c(N)c(N(CC(C)C)C(=O)c2cccc(S(=O)(=O)N3CCN(C(C)=O)CC3)c2)c(=O)[nH]c1=O`, -9.04% (inactive). To `O=C(NCc1ccccc1Cl)C(=O)NCC1CCCN1S(=O)(=O)c1cccs1` (stereo unspecified) belongs 454% (active); to `Cc1cc(C)c(S(=O)(=O)Nc2c(C)n(C)n(-c3ccccc3)c2=O)cc1[N+](=O)[O-]`, -5.42% (inactive).

With `CCOc1ccc(CN2CCNC(=O)C2CC(=O)NCCCC2CCCC2)cc1` (stereo unspecified), the growth rescue was 3.84% (inactive).

Consider `Cc1ccc(N2C(=O)CC(Sc3ncn[nH]3)C2=O)cc1` (stereo unspecified), for which the growth rescue is 287% (active). Next, `CC(C)Cc1nc(Cl)c(C#N)c2c1CCC2`: -9.85% (inactive); `COC(=O)c1ccc(CSc2ccc3nnc(-c4ccccc4)n3n2)o1`: -8.47% (inactive).

As for `CCN(CC)C(=O)CSc1nnc(CNc2ccc(F)cc2)n1Cc1ccco1`, the growth rescue was 543% (active). Next, `Cc1ccc(Nc2nc(CSc3nnnn3-c3ccccc3)cc(=O)[nH]2)cc1`: 3.22% (inactive); `COCCCNC(=O)C1CCC(CNS(=O)(=O)c2ccc(OC)cc2)CC1` (stereo unspecified): -13.1% (inactive). To `Cc1cccc(OCC(=O)NCCNC(=O)c2cccnc2)c1` belongs 220% (inactive). Next, `Cc1ccc(OCCC(=O)Nc2ccc(S(=O)(=O)Nc3nccs3)cc2)cc1`: -18.7% (inactive); `Cc1ccc2c(c1)N(CC(=O)N1CCOCC1)C(=O)CO2`: 4.76% (inactive); `CCOc1cnc(-c2c(-c3ccccc3Cl)noc2C)o1`: 675% (active). Consider `CCc1ccccc1S(=O)(=O)Cc1ccc(C(=O)NCCc2ccccc2)o1`, for which the growth rescue is -2.78% (inactive). With `CCCc1cc(=S)n2c([nH]c3ccccc32)c1C#N`, the growth rescue was 490% (active).

For `COc1ccc(-c2ccc(CCC(=O)O)n2NC(=O)c2ccc(C(C)(C)C)cc2)cc1`, the growth rescue was -8.8% (inactive). For `CCOc1ccc(C(=O)Nc2cccc(SC)c2)cc1`, the growth rescue is -2.04% (inactive).

Source of the values: PubChem BioAssay AID2716 (Broad Institute, 2010).
